PubChem BioAssay AID1159580 (chemical genetic matrix, 2015)
The whole screen tested about 5,500 compounds, of which about 2,000 (36%) were called active. Not shown: some 18% with an inconclusive outcome. Rule as the data show it: active = normalized growth mostly below about 0.91 (no sharp cut-off); inconclusive = no clear call, values can overlap the other calls; inactive = mostly above about 0.92. The list shows a part of the results.

Assay: chemical genetic growth profiling, strain panel (AID 1159580);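 also: tested at 20 µM; growth read once vehicle control cultures reached saturation at 30 °C; 1 = growth at the plate median or of vehicle wells; lower values mean less growth of the strain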
Conditions: growth OD
[1] = S. cerevisiae deletion strains, locus YHR030C, strain SLT2, active compounds read low
[2] = S. cerevisiae deletion strains, locus YJL187C, strain SWE1, active compounds read low

Measured: normalized growth

O=[N+]([O-])c1ccc(C(O)C(O)CO)cc1 (configuration not stated)
inactive: S. cerevisiae deletion strains, locus YAL013W, strain DEP1, active compounds read low 0.974 | S. cerevisiae deletion strains, locus YBR229C, strain ROT2, active compounds read low 0.981 | S. cerevisiae deletion strains, locus YDL101C, strain DUN1, active compounds read low 1.01 | S. cerevisiae deletion strains, locus YDR150W, strain NUM1, active compounds read low 1 | S. cerevisiae deletion strains, locus YEL061C, strain CIN8, active compounds read low 1 | S. cerevisiae deletion strains, locus YGR078C, strain PAC10, active compounds read low 0.996 | [1] 1.07 | S. cerevisiae deletion strains, locus YHR087W, strain rtc3, active compounds read low 0.958 | [2] 0.993 | S. cerevisiae deletion strains, locus YJR043C, strain POL32, active compounds read low 0.987 | S. cerevisiae deletion strains, locus YJR075W, strain HOC1, active compounds read low 0.988 | S. cerevisiae deletion strains, locus YLR039C, strain RIC1, active compounds read low 0.974 | S. cerevisiae deletion strains, locus YLR058C, strain SHM2 (second series), active compounds read low 0.988 | S. cerevisiae deletion strains, locus YLR085C, strain ARP6, active compounds read low 0.986 | S. cerevisiae deletion strains, locus YLR262C, strain YPT6, active compounds read low 0.963 | S. cerevisiae deletion strains, locus YML094W, strain GIM5, active compounds read low 0.99 | S. cerevisiae deletion strains, locus YMR219W, strain ESC1, active compounds read low 0.994 | S. cerevisiae deletion strains, locus YMR263W, strain SAP30, active compounds read low 1 | S. cerevisiae deletion strains, locus YMR307W, strain GAS1, active compounds read low 0.959 | S. cerevisiae deletion strains, locus YNL153C, strain GIM3, active compounds read low 0.987 | S. cerevisiae deletion strains, locus YNL298W, strain CLA4 (second series), active compounds read low 0.961 | S. cerevisiae deletion strains, locus YNL322C, strain KRE1, active compounds read low 0.996 | S. cerevisiae deletion strains, locus YNR030W, strain Alg12, active compounds read low 0.983 | S. cerevisiae deletion strains, locus YPL055C, strain LGE1, active compounds read low 0.971 | S. cerevisiae deletion strains, locus YPL241C, strain CIN2, active compounds read low 1 | S. cerevisiae deletion strains, locus YPR135W, strain CTF4, active compounds read low 1.02 | S. cerevisiae strains, strain wild type, active compounds read low 0.979

COP(=S)(OC)Oc1ccc(Sc2ccc(OP(=S)(OC)OC)cc2)cc1
inactive: S. cerevisiae deletion strains, locus YAL021C, strain ccr4, active compounds read low 1 | S. cerevisiae deletion strains, locus YAL026C, strain drs2, active compounds read low 1 | S. cerevisiae deletion strains, locus YAL030W, strain snc1, active compounds read low 0.999 | S. cerevisiae deletion strains, locus YBL061C, strain skt5, active compounds read low 1.01 | S. cerevisiae deletion strains, locus YBR009C, strain hhf1, active compounds read low 1.01 | S. cerevisiae deletion strains, locus YBR023C, strain chs3, active compounds read low 1.01 | S. cerevisiae deletion strains, locus YBR171W, strain sec66, active compounds read low 0.992 | S. cerevisiae deletion strains, locus YBR231C, strain swc5, active compounds read low 1 | S. cerevisiae deletion strains, locus YBR279W, strain paf1, active compounds read low 1.01 | S. cerevisiae deletion strains, locus YCL011C, strain gbp2, active compounds read low 1 | S. cerevisiae deletion strains, locus YCL016C, strain dcc1, active compounds read low 1.01 | S. cerevisiae deletion strains, locus YCL061C, strain MRC1, active compounds read low 1.01 | S. cerevisiae deletion strains, locus YCL069W, strain vba3, active compounds read low 1.01 | S. cerevisiae deletion strains, locus YCR088W, strain abp1, active compounds read low 0.994 | S. cerevisiae deletion strains, locus YDL005C, strain med2, active compounds read low 0.998 | S. cerevisiae deletion strains, locus YDL040C, strain nat1, active compounds read low 1 | S. cerevisiae deletion strains, locus YDR001C, strain nth1, active compounds read low 1.01 | S. cerevisiae deletion strains, locus YDR069C, strain doa4, active compounds read low 1.02 | S. cerevisiae deletion strains, locus YDR137W, strain rgp1, active compounds read low 1.02 | S. cerevisiae deletion strains, locus YDR159W, strain sac3, active compounds read low 0.994 | S. cerevisiae deletion strains, locus YDR195W, strain ref2 0.976 | S. cerevisiae deletion strains, locus YDR297W, strain sur2, active compounds read low 1 | S. cerevisiae deletion strains, locus YDR334W, strain swr1, active compounds read low 1.01 | S. cerevisiae deletion strains, locus YDR335W, strain msn5, active compounds read low 1.01 | S. cerevisiae deletion strains, locus YDR392W, strain spt3, active compounds read low 0.993 | S. cerevisiae deletion strains, locus YEL003W, strain gim4, active compounds read low 1.01 | S. cerevisiae deletion strains, locus YEL037C, strain rad23, active compounds read low 1 | S. cerevisiae deletion strains, locus YEL061C, strain CIN8 (second series), active compounds read low 1 | S. cerevisiae deletion strains, locus YER015W, strain faa2, active compounds read low 1 | S. cerevisiae deletion strains, locus YER016W, strain bim1, active compounds read low 1 | S. cerevisiae deletion strains, locus YER111C, strain swi4, active compounds read low 1 | S. cerevisiae deletion strains, locus YER155C, strain BEM2 (second series), active compounds read low 1 | S. cerevisiae deletion strains, locus YFR010W, strain ubp6, active compounds read low 1.01 | S. cerevisiae deletion strains, locus YGL167C, strain pmr1, active compounds read low 0.998 | S. cerevisiae deletion strains, locus YGL173C, strain kem1, active compounds read low 1 | S. cerevisiae deletion strains, locus YGL227W, strain vid30, active compounds read low 1 | S. cerevisiae deletion strains, locus YGL240W, strain doc1, active compounds read low 0.999 | S. cerevisiae deletion strains, locus YGL253W, strain hxk2, active compounds read low 1 | S. cerevisiae deletion strains, locus YHR013C, strain ard1, active compounds read low 0.986 | S. cerevisiae deletion strains, locus YHR027C, strain rpn1, active compounds read low 1.01 | [1] 0.973 | S. cerevisiae deletion strains, locus YHR079C, strain IRE1, active compounds read low 1.01 | S. cerevisiae deletion strains, locus YHR142W, strain chs7, active compounds read low 1.01 | S. cerevisiae deletion strains, locus YJL092W, strain hpr5, active compounds read low 1 | S. cerevisiae deletion strains, locus YJL095W, strain BCK1 (second series), active compounds read low 1 | S. cerevisiae deletion strains, locus YJL095W, strain BCK1, active compounds read low 0.999 | S. cerevisiae deletion strains, locus YJL115W, strain asf1, active compounds read low 1 | S. cerevisiae deletion strains, locus YJL129C, strain trk1, active compounds read low 1.02 | S. cerevisiae deletion strains, locus YJL154C, strain vps35, active compounds read low 1.01 | S. cerevisiae deletion strains, locus YJL164C, strain tpk1, active compounds read low 1.02 | S. cerevisiae deletion strains, locus YJL166W, strain qcr8, active compounds read low 1.01 | [2] 1.01 | S. cerevisiae deletion strains, locus YJR066W, strain TOR1, active compounds read low 0.946 | S. cerevisiae deletion strains, locus YKL160W, strain elf1, active compounds read low 1 | S. cerevisiae deletion strains, locus YKR026C, strain gcn3, active compounds read low 1 | S. cerevisiae deletion strains, locus YKR091W, strain srl3, active compounds read low 0.997 | S. cerevisiae deletion strains, locus YLL001W, strain dnm1, active compounds read low 1 | S. cerevisiae deletion strains, locus YLL026W, active compounds read low 0.995 | S. cerevisiae deletion strains, locus YLL041C, strain sdh2, active compounds read low 1 | S. cerevisiae deletion strains, locus YLR027C, strain aat2, active compounds read low 1 | S. cerevisiae deletion strains, locus YLR113W, strain HOG1, active compounds read low 0.977 | S. cerevisiae deletion strains, locus YLR221C, strain rsa3, active compounds read low 1 | S. cerevisiae deletion strains, locus YLR258W, strain gsy2, active compounds read low 1 | S. cerevisiae deletion strains, locus YLR262C, strain YPT6 (second series), active compounds read low 1.04 | S. cerevisiae deletion strains, locus YLR320W, strain mms22, active compounds read low 0.993 | S. cerevisiae deletion strains, locus YLR342W, strain FKS1, active compounds read low 1.01 | S. cerevisiae deletion strains, locus YLR357W, strain rsc2, active compounds read low 1.01 | S. cerevisiae deletion strains, locus YLR370C, strain arc18, active compounds read low 1.01 | S. cerevisiae deletion strains, locus YLR384C, strain iki3, active compounds read low 1 | S. cerevisiae deletion strains, locus YML120C, strain ndi1, active compounds read low 1.01 | S. cerevisiae deletion strains, locus YMR058W, strain fet3, active compounds read low 1.04 | S. cerevisiae deletion strains, locus YMR125W, strain sto1, active compounds read low 1 | S. cerevisiae deletion strains, locus YMR129W, active compounds read low 1.01 | S. cerevisiae deletion strains, locus YMR205C, strain PFK2, active compounds read low 0.992 | S. cerevisiae deletion strains, locus YMR231W, strain pep5, active compounds read low 1 | S. cerevisiae deletion strains, locus YNL071W, strain lat1, active compounds read low 1.01 | S. cerevisiae deletion strains, locus YNL183C, strain NPR1, active compounds read low 0.945 | S. cerevisiae deletion strains, locus YNL209W, strain ssb2, active compounds read low 1.01 | S. cerevisiae deletion strains, locus YNL248C, strain rpa49, active compounds read low 1 | S. cerevisiae deletion strains, locus YNL322C, strain KRE1 (second series), active compounds read low 1 | S. cerevisiae deletion strains, locus YNR049C, strain mso1, active compounds read low 1.01 | S. cerevisiae deletion strains, locus YOR001W, strain rrp6, active compounds read low 1 | S. cerevisiae deletion strains, locus YOR070C, strain gyp1, active compounds read low 1.01 | S. cerevisiae deletion strains, locus YOR080W, strain dia2, active compounds read low 1 | S. cerevisiae deletion strains, locus YOR083W, strain WHI5, active compounds read low 1.01 | S. cerevisiae deletion strains, locus YOR106W, strain vam3, active compounds read low 0.999 | S. cerevisiae deletion strains, locus YOR231W, strain MKK1, active compounds read low 0.984 | S. cerevisiae deletion strains, locus YOR265W, strain rbl2, active compounds read low 1.02 | S. cerevisiae deletion strains, locus YOR270C, strain vph1, active compounds read low 1.03 | S. cerevisiae deletion strains, locus YOR290C, strain snf2, active compounds read low 1 | S. cerevisiae deletion strains, locus YPL051W, strain arl3, active compounds read low 1.01 | S. cerevisiae deletion strains, locus YPL078C, strain atp4, active compounds read low 1.01 | S. cerevisiae deletion strains, locus YPL106C, strain sse1, active compounds read low 1.03 | S. cerevisiae deletion strains, locus YPL240C, strain hsp82, active compounds read low 1 | S. cerevisiae deletion strains, locus YPL256C, strain CLN2, active compounds read low 1.03
